Anesthetic bind – qHTS Assay for Identification of Novel General Anesthetics; Ferritin light chain (Equus caballus), P02791; Potency, µM (highest dose often 77.5 µM), hits mostly inhibitors; hit rate 0.074% among 350,000; apoferritin/1-aminoanthracene competitive binding, fluorescence; further: nearly all actives have a fitted effect of over 20% in size
Target sequence (P02791 2-175 limits assumed): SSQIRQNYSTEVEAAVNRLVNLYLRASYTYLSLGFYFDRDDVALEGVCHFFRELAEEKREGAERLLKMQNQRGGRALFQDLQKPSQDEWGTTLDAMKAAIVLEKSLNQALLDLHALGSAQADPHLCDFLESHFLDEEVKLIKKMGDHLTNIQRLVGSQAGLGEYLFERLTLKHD
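Probe: 1-aminoanthracene (50% saturated, PBS). Protein: horse-spleen apoferritin, 10 uM. Incubation: 10 min, room temperature. Detection: 380 nm excitation, 535 nm emission. Analysis: normalized response, four-parameter Hill.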
p53 reactivation – qHTS assay for re-activators of p53 using a Luc reporter. H1299 p53-A138V BP100-luciferase reporter, luminescence, 24 h. Potency, µM (series often up to 92.2 µM), most hits filed as activators. hit rate 0.063% among 320,000; further: nearly all actives have a fitted effect of over 45% in size
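H1299 (p53-null), stable ts p53-A138V + BP100-Luc; 1000 cells/well, Opti-MEM/10% FBS; cpd 4 pt, 1:5; 24 h, 37 deg C, 5% CO2; detection reagent 10 min RT; luminescence.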
miR-21 reporter – qHTS Assay for Modulators of miRNAs and/orActivators of miR-21 | 340,000 tested, under 10 active | AID 2288, 2010 | HeLa miR-21 FLuc reporter, luciferase, 48 h | Potency, µM (series often up to 38.3 µM), most hits filed as activators;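 further: miR-21 action dims this reporter so a rising signal means less miR-21 action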
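HeLa cells stably expressing CMV-driven firefly luciferase with a downstream miR-21 binding sequence, endogenously expressing miR-21, were treated with titrations (up to about 40uM final) for 48 hours at 37 degree Celsius. Luciferase luminescence was read after lysis.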
BRCA1 expr act – qHTS Assay to Identify Small Molecule Activators of BRCA1 Expression | MCF7-BRCA1-FFLuc reporter, luminescence, 48 h; response scale: scaled: vehicle 0%, 10 µM genistein 100% | Potency, µM (doses to about 46.1 µM), usual class: activators | hit rate 1.1% among 380,000; further: nearly all actives have a fitted effect of over 80% in size
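First, MCF7-BRCA1-FFLuc cells (2000/well) attach for 2 h; next, compounds are pin-added and incubated 48 h at 37 °C; finally, luciferase reagent is added and luminescence read after 15 min.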
Hits are given with their value; ! = repeats disagree. The list is not random: actives were taken first. Their share in the collection is about 1.1%. The call rests on the fitted dose curve; in most records, active means well fitted curve in the direction sought with a large enough effect; inconclusive means small, poorly fitted or top-dose-only effect, or another doubt; inactive means no such curve, though single readings can be large; an effect the other way counts as inactive or inconclusive.

S=C(Nc1ccc2c(c1)OCCO2)Nc1ccccc1Cl was read as Anesthetic bind inactive, p53 reactivation inactive, miR-21 reporter inactive and BRCA1 expr act inactive.
CNC(=S)Nc1cccc(C(=O)OC)c1 was read as Anesthetic bind inactive, p53 reactivation inactive, miR-21 reporter inactive and BRCA1 expr act 7.1µM.
`CC(=O)c1ccc(NC(=O)Nc2ccc3c(c2)nc(C)n3C)cc1` gave Anesthetic bind inactive, p53 reactivation inactive, miR-21 reporter inactive and BRCA1 expr act 3.55µM.
`NS(=O)(=O)c1cc(C(=O)OCC(=O)Nc2ccc3c(c2)OCO3)ccc1Cl` gave p53 reactivation inactive and BRCA1 expr act inactive.
COc1ccc(CCNC(=O)Cc2ccc(OCc3ccccc3)c(OC)c2[N+](=O)[O-])cc1OCc1ccccc1 was read as Anesthetic bind 35.5µM, p53 reactivation inactive, miR-21 reporter inactive and BRCA1 expr act inactive.
`Cc1c(F)cccc1NS(=O)(=O)c1cccs1` gave Anesthetic bind inactive and miR-21 reporter inactive.
Screening CCCCC(=O)Nc1ccc(C2C(=O)c3ccccc3C2=O)cc1 returned BRCA1 expr act 3.98µM.
`Cc1cc(NC(=O)NC(=O)c2cccc(OC(F)(F)C(F)F)c2)n[nH]1` gave Anesthetic bind inactive, p53 reactivation inactive, miR-21 reporter inactive and BRCA1 expr act inactive.
Screening CCn1ccc(C(=O)Nc2ccccc2Cl)n1 returned Anesthetic bind inactive, p53 reactivation inactive, miR-21 reporter inactive and BRCA1 expr act 3.2µM.
`Cc1cc(NC(=O)c2cccs2)cc(-c2nc3cc(Cl)ccc3o2)c1O` gave Anesthetic bind inactive, miR-21 reporter inactive and BRCA1 expr act inactive.
Screening O=C(Nc1nc(-c2ccc(Cl)cc2)cs1)C1CCCO1 (stereo unspecified) returned Anesthetic bind inactive, p53 reactivation inactive, miR-21 reporter inactive and BRCA1 expr act 6.31µM.
`CCOc1ccc(CCNC(=O)COC(=O)CCc2cc(OC)c(OC)c(OC)c2)cc1OCC` gave p53 reactivation inactive and BRCA1 expr act inactive.
COc1cc(OC)cc(C(=O)/C=C2\Sc3ccccc3N2C)c1 was read as Anesthetic bind inactive, p53 reactivation inactive, miR-21 reporter inactive and BRCA1 expr act inactive.
O=C(Nc1cccc(Cl)c1)Nc1ccc2nccnc2c1 was read as Anesthetic bind inactive, p53 reactivation inconclusive, miR-21 reporter inactive and BRCA1 expr act inconclusive.
O=C(Cc1cccs1)N/N=C/C(Cl)=C/c1ccccc1 was read as Anesthetic bind inactive, p53 reactivation inactive, miR-21 reporter inactive and BRCA1 expr act 5.6µM.
For O=C(c1ccc(F)cc1)c1cc2ccccc2o1 the results were Anesthetic bind inactive, p53 reactivation inconclusive, miR-21 reporter inactive and BRCA1 expr act 11.2µM.
For CN(C)c1ccc(C=Nc2ccc(N(C)C)cc2)cc1 the results were Anesthetic bind inactive, p53 reactivation 40µM, miR-21 reporter inactive and BRCA1 expr act inactive.
CC[C@H]1C=C[C@@H](C(C(=O)OC)C(=O)OC)CN1C(C)=O was read as BRCA1 expr act inactive.
Cc1cccc(/C=N/NC(=O)Cc2cccs2)c1 was read as Anesthetic bind inactive, p53 reactivation inactive, miR-21 reporter inactive and BRCA1 expr act 11µM.
Screening COc1cccc(N=Nc2ccc3cccnc3c2O)c1 returned Anesthetic bind inactive, p53 reactivation 35µM, miR-21 reporter inactive and BRCA1 expr act inactive.
Screening Cc1ccc(C(=O)Nc2nc(-c3ccc4c(c3)OCCO4)cs2)o1 returned BRCA1 expr act 8.91µM.
`COc1cc2c(NC3CCN(C)CC3)nc(N3CCCN(C)CC3)nc2cc1OCCCN1CCOCC1` gave BRCA1 expr act inactive.
Screening C/C(Cc1ccccc1)=N\NC(=O)CNC(=O)c1ccc(Cl)cc1 returned Anesthetic bind inactive, p53 reactivation inactive, miR-21 reporter inactive and BRCA1 expr act inactive.
Screening C[C@H](CO)N1C[C@H](C)[C@@H](CN(C)S(=O)(=O)c2cccs2)Oc2ccc(NC(=O)c3ccncc3)cc2C1=O returned p53 reactivation inactive and BRCA1 expr act inactive.
O=C(NCc1cccs1)c1cc2c(s1)CCCC2 was read as Anesthetic bind inactive, p53 reactivation inconclusive, miR-21 reporter inactive and BRCA1 expr act 12.6µM.
CC(=O)c1cccc(Nc2ccc(Br)cc2)c1 was read as BRCA1 expr act 10µM.
O=C(NC(=S)Nc1ccc2c(c1)OCO2)c1ccc(Cl)cc1 was read as Anesthetic bind inactive, p53 reactivation inconclusive, miR-21 reporter inactive and BRCA1 expr act 6.31µM.
`COc1ccc(C(OC(=O)c2ccco2)C(=O)NC2CCCC2)cc1` (stereo unspecified) gave Anesthetic bind inactive, p53 reactivation inactive, miR-21 reporter inactive and BRCA1 expr act inactive.
Screening CCOc1ccc(-n2c(SCC(=O)Nc3cccc(Cl)c3)nc3c(oc4ccccc43)c2=O)cc1 returned Anesthetic bind inactive and miR-21 reporter inactive.
CCn1ccc(C(=O)Nc2cccc(Cl)c2)n1 was read as Anesthetic bind inactive, p53 reactivation inactive, miR-21 reporter inactive and BRCA1 expr act inconclusive.
Fc1ccccc1-c1nc2ccccc2[nH]1 was read as Anesthetic bind inactive, p53 reactivation inactive, miR-21 reporter inactive and BRCA1 expr act 3.98µM.
Screening CCOC(=O)N/N=C/C(Cl)=C/c1ccccc1 returned Anesthetic bind inactive, p53 reactivation inactive, miR-21 reporter inactive and BRCA1 expr act inconclusive.
`COc1cccc(C(c2sc3nc(-c4ccco4)nn3c2O)N2CCCC2)c1` (stereo unspecified) gave Anesthetic bind inactive and miR-21 reporter inactive.
`Oc1cc2cc(-c3csc(-c4ccc(F)cc4)n3)cc3c2n1CCC3` gave BRCA1 expr act 12.6µM.
CC(=O)OC(C(=O)Nc1nncs1)c1ccccc1 (stereo unspecified) was read as BRCA1 expr act inactive.
For O=C(COc1ccccc1C(=O)Nc1ccccc1)Nc1ccccc1F the results were BRCA1 expr act inactive.
For N/C(=N\OC(=O)c1ccccc1F)c1cccc([N+](=O)[O-])c1 the results were Anesthetic bind inactive, miR-21 reporter inactive and BRCA1 expr act inconclusive.
`CC1=CC(c2ccccc2)=Nc2ccc(C)cc2N1` gave Anesthetic bind inactive, p53 reactivation inconclusive, miR-21 reporter inactive and BRCA1 expr act 7.08µM.

Screening results from PubChem.
